ChEMBL document CHEMBL4513216, “Probing the Open Global Health Chemical Diversity Library for Multistage-Active Starting Points for Next-Generation Antimalarials” (ACS Infect Dis, 2020)
In all, about 69,000 compounds went through this assay and about 8,600 (12%) showed an effect of 50% or more. For the sample, strong results were picked, then their nearest neighbours and some compounds at random.

Each compound was assayed on Plasmodium berghei (assay: Screen against P. berghei liver stage (PbLuc), transformed with Luciferase, at 10uM). Settings: tested at 10 uM.
Format: functional, HepG2
With `Cc1cccc(-c2nc3cc(S(=O)(=O)N4CCCC4)ccc3n2C)n1` the INHIBITION was -7.53%. `c1cnc2c(c1)cc([C@@H]1CCCO1)n2CCN1CCOCC1` showed an INHIBITION of 0.301%. `O=S(=O)(c1ccccc1N1CC(n2cccn2)C1)C(F)(F)F` was tested, and the INHIBITION was 43.5%. `Cc1ncnc2c1CCN(c1cc(C(F)(F)F)ncn1)CC2` was tested, and the INHIBITION was -17%. Work on `CCOc1ncccc1NC(=O)NCC(O)c1ccc(OC)cc1` (stereo unspecified) yielded an INHIBITION of 44.1%. Compound `CCNc1nnc(SC(C(=O)NCc2cccnc2)C(C)C)s1` (stereo unspecified) has an INHIBITION of -7.98%. `Cc1ncc(-c2ccnc(NC3CC3)n2)c(-c2cccnc2)n1` showed an INHIBITION of 2.6%. Work on `COCCN(CC(C)C)C(=O)c1cccc(Nc2cnccn2)c1` yielded an INHIBITION of 46.6%. With `CCCS(=O)(=O)N1CCCC(c2nc(-c3ccccc3)c[nH]2)C1` (stereo unspecified) the INHIBITION was 44.4%. In the case of `CC1(C(=O)NCc2ccsc2)CCOCC1`, the INHIBITION is reported as 44.9%. With `CCC(C)NC(=O)c1ccc(NC(=O)CCCn2cncn2)c(C)c1` (stereo unspecified) the INHIBITION was 5.64%. Work on `CN1CCN(c2ccccc2CNC(=O)Cc2ccccc2F)CC1` yielded an INHIBITION of 14.3%. With `COc1ccc(S(=O)(=O)NCC(O)c2sccc2C)cc1Cl` (stereo unspecified) the INHIBITION was 51.7%. With `Cc1ncsc1CN1C[C@@H]2COC[C@]2(C(=O)NCc2cccnc2)C1` the INHIBITION was 42.1%. For `Cc1cc(C)c(CNC(=O)N(C)Cc2ccc(F)cc2)c(=O)[nH]1`, the INHIBITION was 7.27%. Work on `Cc1nc(-c2ccccc2)nc2c1CCN(Cc1nccn1C)CC2` yielded an INHIBITION of 75.6%. With `Cc1ccoc1C(=O)N1CCCC(c2cc(C(F)(F)F)[nH]n2)C1` (stereo unspecified) the INHIBITION was 62.6%. In the case of `Cc1nn(C)c2c(=O)n(Cc3ccc(F)cc3)nnc12`, the INHIBITION is reported as -10.77%. In the case of `c1ccc(CNc2cc(C3CCCNC3)ccn2)nc1` (stereo unspecified), the INHIBITION is reported as 7.775%. In the case of `CSc1nccc(N2CCC3(CCCN(CCc4ccccc4)C3)C2)n1` (stereo unspecified), the INHIBITION is reported as 85.2%. Work on `CN(C)C(=O)CN1CCC2(CCCN(Cc3cccs3)C2)C1=O` (stereo unspecified) yielded an INHIBITION of 8.6%. `NC(=O)c1cncc(N2CCN(Cc3ccc(F)cc3Cl)CC2)n1` gave an INHIBITION of 69.3%. In the case of `O=C(NCCN1CCOCC1)c1ccn(-c2ccc3ccccn23)n1`, the INHIBITION is reported as 47.2%. For `Cc1ccc(NC2CCN(C(=O)c3cc(C)sc3C)CC2)nn1`, the INHIBITION was 9.14%. With `CCNC(=O)[C@@H]1C[C@@H](NC(=O)c2cccn2C)CN1CCCSC` the INHIBITION was -7.7%. In the case of `CCCS(=O)(=O)N1C[C@@H](c2ccccc2)[C@@]2(CCNC2=O)C1`, the INHIBITION is reported as 53.9%. In the case of `CCNC(=O)[C@@H]1C[C@@H](N)CN1Cc1ccc(-c2ccccc2C#N)o1`, the INHIBITION is reported as 23.9%. Work on `COc1ccccc1CNC(=O)c1ccccc1-n1cnc(CN)c1` yielded an INHIBITION of -1.85%. For `CNc1ncc(CN(C)Cc2cc(O)c3cc(F)ccc3n2)cn1`, the INHIBITION was 40.9%. `CN1CC[C@@H]2[C@@H]1CCN2Cc1ccc2c(c1)OCO2` was tested, and the INHIBITION was 35.8%. Compound `CCC(CC)C(=O)N1CCC2(C1)CN(c1ccccc1)C(=O)CN2C` (stereo unspecified) has an INHIBITION of 28.4%.
